Experimental data from PubChem BioAssay AID1568 (National Center for Advancing Translational Sciences (NCATS), 2009).
Records with an inconclusive call do not appear. A number with no mark means an inactive call. The source made the active and inactive calls. Calls follow the shape of the dose curve; as a rule, active = well fitted curve in the direction sought with a large enough effect; inconclusive = small, poorly fitted or top-dose-only effect, or effect the other way, or another doubt; inactive = no such curve, though single readings can be large or run the other way.

assay: Cell Viability Secondary Assay to Characterize qHTS Inhibitors of the Interaction of Thyroid Hormone Receptor and Steroid Receptor Coregulator 2; details: cell viability counter-screen, qHTS titration; series mostly up to 29.9 µM; activity change, negative = cytotoxicity: at the top concentration
How it was run: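 WRO human follicular thyroid carcinoma cells stably expressing TRbeta and a TRE-luciferase reporter, treated with compounds plus 100nM T3 (final) for 16 h at 37 C. Viability read as ATP content by CellTiter-Glo luminescence.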

SMILES	activity change, negative = cytotoxicity	Potency
COc1ccc2c(c1)-c1nc(/N=C/c3c(O)ccc4ccccc34)sc1CC2	-14.7%	–
Cc1ccc(OC(=S)Nc2ccc(O)cc2)cc1	-16.5%	–
CCC(NC(=O)Nc1ccc(O)cc1)(C(F)(F)F)C(F)(F)F	8.19%	–
Cc1cc2ccccc2n1CCNC(=O)C(C)Oc1ccccc1 (centres undefined)	-12.1%	–
COc1cc(C(c2c(C)[nH][nH]c2=O)c2c(C)[nH][nH]c2=O)ccc1OC(=O)c1ccccc1OC	0.357% [at 59.9 µM]	–
COn1c2c(c3c4nonc4ccc31)CCCC2	-9.39%	–
CCN(C(=O)C1CCCN(c2ncnc3onc(-c4ccc(F)cc4)c23)C1)c1ccccc1 (centres undefined)	-2.77% [at 59.9 µM]	–
C/C(=C\C(=O)c1ccccc1)Nc1ccc(O)cc1	4.99%	–
Cc1ccc2c(CC(=O)Nc3c(C(=O)c4ccc(F)cc4)oc4ccccc34)coc2c1C	-1.38% [at 59.9 µM]	–
COc1ccc(C(=O)Oc2ccc(C(c3c(C)[nH][nH]c3=O)c3c(C)[nH][nH]c3=O)cc2OC)cc1	13.6% [at 59.9 µM]	–
C=CC(=O)OCCOc1ccccc1	6.71% [at 120 µM]	–
Nc1cccnc1Sc1cc(Cl)c(Cl)cc1Cl	7.87%	–
Cc1cc2c(NC(=O)Nc3ccccc3)cccc2nn1	-20%	–
Oc1ccc2ccccc2c1/C=N/c1nccs1	0.358%	–
COc1cc(NC(C)CCCN)c2ncccc2c1 (centres undefined)	–	22.4 µM (active)
CCSc1ncc(Cl)c(C(=O)Nc2nc3ccc(OC)cc3s2)n1	3.92% [at 59.9 µM]	–
Nc1c(C(=O)NCc2ccco2)c2nc3ccccc3nc2n1CCc1ccccc1	-13.6%	–
Cc1nc2ccccc2n2c(O)c(CC(=O)O)cc12	0.278%	–
COc1ccc2ccc3c(c2c1)N=CC1(O3)N(C)c2ccccc2C1(C)C (centres undefined)	-20.7%	–
COc1ccc(CN2C(=O)Cc3c2nc(N)c2c(N)nc(N4CCCCC4)c(C#N)c32)cc1	9.78%	–

SMILES	activity change, negative = cytotoxicity	Potency
O=C(O)[C@H]1CN(CCCP(=O)(O)O)CCN1	-100% [at 59.9 µM]	–
CN(CCO)c1nc(N)c2c(N)nc3c(c2c1C#N)CC(=O)N3C1CCCC1	4.93%	–
CCCc1nc2c(=O)n(C)c(=O)nc-2n(C)n1	–	0.794 µM (active)
O=C(O)/C=C/C(=O)Nc1ccc(OC(F)(F)F)cc1Br	-13.9%	–
CCc1ccc2c(c1)c1nc(C)sc1n2CC	-5.58%	–
Cn1c(-c2ccc(=O)[nH]c2)nc2ccccc21	-11.4%	–
Oc1ccc2ccccc2c1C=NC12CN3CCN(CN(C3)C1)C2	-2.24%	–
CCOC(=O)C(NC(=O)Nc1ccc(O)cc1)(c1ccccc1)C(F)(F)F (centres undefined)	-7.62%	–
Nc1cnccc1C(=O)O	-9.24%	–
Cc1[nH][nH]c(=O)c1C(c1ccc(-c2ccccc2C(=O)O)o1)c1c(C)[nH][nH]c1=O	4.54%	–
CCOC(=O)c1cnc2nc(NCc3ccc(OC)c(OC)c3)[nH]n2c1=O	4.21%	–
Cn1cc(/C=C2\SC(=S)N(NC(=O)c3ccccc3)C2=O)c2ccccc21	20.4%	–
N#Cc1c(NC(=O)c2ccccc2Cl)n(Cc2ccccc2)c2nc3ccccc3nc12	-24.3%	–
CS(=O)(=O)c1ccc(C(=O)OCC(=O)NC(=O)C2CCCCC2)cc1[N+](=O)[O-]	-20.7%	–
CN(C)c1cc(Cl)c2nonc2c1N	-13.2%	–
CN(C(=S)Nc1cccnc1)c1ccc(O)cc1	10.6%	–
COC(=O)c1ccccc1-c1ccc(C(c2c(C)[nH][nH]c2=O)c2c(C)[nH][nH]c2=O)o1	-2.46%	–
CCC(C)NC(=O)COC(=O)c1csc2c1CCCC2 (centres undefined)	-0.105%	–
CC1=NN(c2ccc(F)cc2)C(=O)C1C(c1cccc(O)c1)c1c(C)[nH]n(-c2ccc(F)cc2)c1=O (centres undefined)	-4.18%	–
